T1: TDRD1 261-449 TUDOR (domain begin residue: 261, domain end residue: 449), Q9BXT4
T1 chain: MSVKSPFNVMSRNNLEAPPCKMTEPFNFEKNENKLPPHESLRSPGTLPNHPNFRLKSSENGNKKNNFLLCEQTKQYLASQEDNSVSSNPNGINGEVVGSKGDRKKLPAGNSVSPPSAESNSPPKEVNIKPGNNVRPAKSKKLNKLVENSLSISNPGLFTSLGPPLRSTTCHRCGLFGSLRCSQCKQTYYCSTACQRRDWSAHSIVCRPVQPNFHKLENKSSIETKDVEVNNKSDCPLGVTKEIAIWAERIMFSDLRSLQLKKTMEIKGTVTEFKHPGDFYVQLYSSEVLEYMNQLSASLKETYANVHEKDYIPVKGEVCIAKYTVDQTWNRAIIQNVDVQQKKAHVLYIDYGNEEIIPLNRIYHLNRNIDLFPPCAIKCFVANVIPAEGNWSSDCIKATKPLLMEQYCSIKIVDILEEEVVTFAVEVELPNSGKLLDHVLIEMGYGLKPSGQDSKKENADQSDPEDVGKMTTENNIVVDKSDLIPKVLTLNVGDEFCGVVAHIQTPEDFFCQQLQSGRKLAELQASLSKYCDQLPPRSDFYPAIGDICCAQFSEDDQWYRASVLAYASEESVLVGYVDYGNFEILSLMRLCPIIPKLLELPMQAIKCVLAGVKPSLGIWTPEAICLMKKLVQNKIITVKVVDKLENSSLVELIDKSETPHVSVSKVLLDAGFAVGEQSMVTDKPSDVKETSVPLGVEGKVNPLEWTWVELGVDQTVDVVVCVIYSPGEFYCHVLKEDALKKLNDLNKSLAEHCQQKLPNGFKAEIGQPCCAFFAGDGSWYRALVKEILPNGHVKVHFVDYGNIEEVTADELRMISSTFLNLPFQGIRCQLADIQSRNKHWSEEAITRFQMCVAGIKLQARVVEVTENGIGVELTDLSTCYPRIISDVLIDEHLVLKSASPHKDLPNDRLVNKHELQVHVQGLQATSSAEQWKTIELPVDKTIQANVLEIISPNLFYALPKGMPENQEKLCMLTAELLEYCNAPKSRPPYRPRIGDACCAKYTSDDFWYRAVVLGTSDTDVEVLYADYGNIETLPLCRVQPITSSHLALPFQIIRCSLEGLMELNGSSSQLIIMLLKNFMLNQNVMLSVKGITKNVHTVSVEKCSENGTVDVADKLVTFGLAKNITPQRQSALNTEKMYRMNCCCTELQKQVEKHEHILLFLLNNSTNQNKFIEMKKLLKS

T2: TCEA2 231-299 TFIIS_C (domain begin residue: 231, domain end residue: 299), Q15560
T2 chain: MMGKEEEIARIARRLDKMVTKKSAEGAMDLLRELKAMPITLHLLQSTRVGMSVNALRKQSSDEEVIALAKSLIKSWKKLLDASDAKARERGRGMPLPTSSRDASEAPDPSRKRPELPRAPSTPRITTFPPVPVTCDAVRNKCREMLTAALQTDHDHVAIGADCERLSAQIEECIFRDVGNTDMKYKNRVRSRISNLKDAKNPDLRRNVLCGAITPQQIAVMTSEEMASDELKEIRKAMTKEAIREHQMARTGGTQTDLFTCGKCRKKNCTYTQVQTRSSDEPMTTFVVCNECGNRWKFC

T3: SPSB2 26-221 SPRY (domain begin residue: 26, domain end residue: 221), Q99619
T3 chain: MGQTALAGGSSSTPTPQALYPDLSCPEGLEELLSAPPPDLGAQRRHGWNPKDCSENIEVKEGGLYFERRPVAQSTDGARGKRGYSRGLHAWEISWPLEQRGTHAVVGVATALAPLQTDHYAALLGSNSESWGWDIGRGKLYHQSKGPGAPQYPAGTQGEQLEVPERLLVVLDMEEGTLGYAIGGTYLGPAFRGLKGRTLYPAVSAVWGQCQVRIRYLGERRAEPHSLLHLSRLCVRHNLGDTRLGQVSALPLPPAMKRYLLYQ

T4: TDRKH 290-430 TUDOR+SNase (domain begin residue: 290, domain end residue: 430), Q9Y2W6
T4 chain: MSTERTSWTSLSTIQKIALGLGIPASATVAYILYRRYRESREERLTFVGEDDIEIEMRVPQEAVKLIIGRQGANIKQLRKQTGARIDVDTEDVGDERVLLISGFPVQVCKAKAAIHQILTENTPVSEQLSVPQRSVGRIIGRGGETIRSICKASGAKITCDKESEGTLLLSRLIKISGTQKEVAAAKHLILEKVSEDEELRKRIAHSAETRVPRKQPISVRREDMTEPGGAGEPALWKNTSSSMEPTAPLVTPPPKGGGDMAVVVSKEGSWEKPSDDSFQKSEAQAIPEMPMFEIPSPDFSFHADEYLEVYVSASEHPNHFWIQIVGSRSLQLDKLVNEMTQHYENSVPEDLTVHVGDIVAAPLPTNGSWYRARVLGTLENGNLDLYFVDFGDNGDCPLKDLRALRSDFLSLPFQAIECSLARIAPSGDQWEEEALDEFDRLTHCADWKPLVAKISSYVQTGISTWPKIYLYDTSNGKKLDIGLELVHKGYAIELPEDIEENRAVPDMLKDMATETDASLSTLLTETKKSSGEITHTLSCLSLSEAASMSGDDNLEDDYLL

T5: STAM 1-143 VHS (domain begin residue: 1, domain end residue: 143), Q92783
T5 chain: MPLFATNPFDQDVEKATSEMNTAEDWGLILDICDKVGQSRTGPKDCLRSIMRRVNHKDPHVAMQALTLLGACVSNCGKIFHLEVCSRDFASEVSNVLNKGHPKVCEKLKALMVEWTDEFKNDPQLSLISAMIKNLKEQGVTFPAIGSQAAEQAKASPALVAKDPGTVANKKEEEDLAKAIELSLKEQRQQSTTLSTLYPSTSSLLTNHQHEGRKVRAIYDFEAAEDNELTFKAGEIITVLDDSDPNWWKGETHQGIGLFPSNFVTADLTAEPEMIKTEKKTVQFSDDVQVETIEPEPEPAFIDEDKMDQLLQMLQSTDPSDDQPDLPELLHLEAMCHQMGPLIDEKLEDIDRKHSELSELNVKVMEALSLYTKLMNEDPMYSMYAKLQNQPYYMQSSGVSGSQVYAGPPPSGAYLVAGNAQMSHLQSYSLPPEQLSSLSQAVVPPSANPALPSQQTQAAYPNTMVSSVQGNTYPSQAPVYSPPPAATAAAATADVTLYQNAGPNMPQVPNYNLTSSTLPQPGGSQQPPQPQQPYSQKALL

T6: TERF1 58-268 TRF (domain begin residue: 58, domain end residue: 268), P54274
T6 chain: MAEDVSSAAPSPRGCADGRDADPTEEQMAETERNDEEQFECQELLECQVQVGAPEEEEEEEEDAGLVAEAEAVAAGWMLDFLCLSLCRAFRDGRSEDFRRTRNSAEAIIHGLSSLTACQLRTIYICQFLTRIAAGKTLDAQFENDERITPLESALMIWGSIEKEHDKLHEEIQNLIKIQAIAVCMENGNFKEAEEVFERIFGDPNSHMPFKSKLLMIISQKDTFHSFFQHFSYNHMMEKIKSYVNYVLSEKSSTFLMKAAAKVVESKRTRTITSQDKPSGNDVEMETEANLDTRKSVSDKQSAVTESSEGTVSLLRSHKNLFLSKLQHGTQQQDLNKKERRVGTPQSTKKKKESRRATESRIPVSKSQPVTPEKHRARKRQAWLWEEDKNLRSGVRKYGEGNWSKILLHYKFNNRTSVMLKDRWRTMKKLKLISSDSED


Target: T1, TDRD1 261-449 TUDOR (domain begin …
Assay: phage ELISA signal ratio (GST-PRM binding over GST background); higher = stronger binding of peptide-phage to the PRM
Method in brief: (§1)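 Approximately 48 individual clones from selection rounds 4 and 5 were tested by phage ELISA, and those scoring positive were sequenced. They came from five rounds of selecting an M13 phage library of randomized, cysteine-free, glycine-flanked hexadecapeptides on the gene-8 major coat protein against human peptide recognition domains fused to the C-terminus of glutathione S-transferase (GST) in 96-well plates. Each figure in the table is the ELISA signal on the GST-domain fusion relative to the signal on GST alone.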

Binder | phage ELISA signal ratio
EPGHWMEWIWDTIELE | 9.32
IWDQWYEWNSEWDRLP | 3.57
WNQWQEWTTDHGVLLE | 7.12
ELWQHWDMWNVEEPEF | 7.88
EMHWMDIWDSLLPESK | 7.87

Target: T2, TCEA2 231-299 TFIIS_C (domain begin …
Assay: as above
Method in brief: as §1

Binder | phage ELISA signal ratio
WAWEDMWFMEQLESTE | 3.89
EQWTWEPMWEWMTITD | 5.86

Target: T3, SPSB2 26-221 SPRY (domain begin …
Assay: as above
Method in brief: as §1

Binder | phage ELISA signal ratio
PEFLDENNNVDVGHTW | 38.3
EVMYDWNGNASSLLMM | 35.3
RFPMYDHNANLLPLPQ | 38.1
KKDWNNNIEAWLVGEE | 36.6
DKYWPVDPNNNMPRFG | 37.4
MEKDMNGNMAVFEMHH | 39.2
YPQWLASSRGEMNNNI | 36.2
AGPDWNHNRLTFNHPQ | 35.2
KQDYLNVTDWNNNAVM | 44.7

The binders below were run against TLN2 312-417 IRS (domain begin residue: 312, domain end residue: 417), Q9Y4G6 in the same assay as above.
Method in brief: as §1

Chain of TLN2 312-417 IRS (domain begin residue: 312, domain end residue: 417), Q9Y4G6 (Q9Y4G6 whole entry): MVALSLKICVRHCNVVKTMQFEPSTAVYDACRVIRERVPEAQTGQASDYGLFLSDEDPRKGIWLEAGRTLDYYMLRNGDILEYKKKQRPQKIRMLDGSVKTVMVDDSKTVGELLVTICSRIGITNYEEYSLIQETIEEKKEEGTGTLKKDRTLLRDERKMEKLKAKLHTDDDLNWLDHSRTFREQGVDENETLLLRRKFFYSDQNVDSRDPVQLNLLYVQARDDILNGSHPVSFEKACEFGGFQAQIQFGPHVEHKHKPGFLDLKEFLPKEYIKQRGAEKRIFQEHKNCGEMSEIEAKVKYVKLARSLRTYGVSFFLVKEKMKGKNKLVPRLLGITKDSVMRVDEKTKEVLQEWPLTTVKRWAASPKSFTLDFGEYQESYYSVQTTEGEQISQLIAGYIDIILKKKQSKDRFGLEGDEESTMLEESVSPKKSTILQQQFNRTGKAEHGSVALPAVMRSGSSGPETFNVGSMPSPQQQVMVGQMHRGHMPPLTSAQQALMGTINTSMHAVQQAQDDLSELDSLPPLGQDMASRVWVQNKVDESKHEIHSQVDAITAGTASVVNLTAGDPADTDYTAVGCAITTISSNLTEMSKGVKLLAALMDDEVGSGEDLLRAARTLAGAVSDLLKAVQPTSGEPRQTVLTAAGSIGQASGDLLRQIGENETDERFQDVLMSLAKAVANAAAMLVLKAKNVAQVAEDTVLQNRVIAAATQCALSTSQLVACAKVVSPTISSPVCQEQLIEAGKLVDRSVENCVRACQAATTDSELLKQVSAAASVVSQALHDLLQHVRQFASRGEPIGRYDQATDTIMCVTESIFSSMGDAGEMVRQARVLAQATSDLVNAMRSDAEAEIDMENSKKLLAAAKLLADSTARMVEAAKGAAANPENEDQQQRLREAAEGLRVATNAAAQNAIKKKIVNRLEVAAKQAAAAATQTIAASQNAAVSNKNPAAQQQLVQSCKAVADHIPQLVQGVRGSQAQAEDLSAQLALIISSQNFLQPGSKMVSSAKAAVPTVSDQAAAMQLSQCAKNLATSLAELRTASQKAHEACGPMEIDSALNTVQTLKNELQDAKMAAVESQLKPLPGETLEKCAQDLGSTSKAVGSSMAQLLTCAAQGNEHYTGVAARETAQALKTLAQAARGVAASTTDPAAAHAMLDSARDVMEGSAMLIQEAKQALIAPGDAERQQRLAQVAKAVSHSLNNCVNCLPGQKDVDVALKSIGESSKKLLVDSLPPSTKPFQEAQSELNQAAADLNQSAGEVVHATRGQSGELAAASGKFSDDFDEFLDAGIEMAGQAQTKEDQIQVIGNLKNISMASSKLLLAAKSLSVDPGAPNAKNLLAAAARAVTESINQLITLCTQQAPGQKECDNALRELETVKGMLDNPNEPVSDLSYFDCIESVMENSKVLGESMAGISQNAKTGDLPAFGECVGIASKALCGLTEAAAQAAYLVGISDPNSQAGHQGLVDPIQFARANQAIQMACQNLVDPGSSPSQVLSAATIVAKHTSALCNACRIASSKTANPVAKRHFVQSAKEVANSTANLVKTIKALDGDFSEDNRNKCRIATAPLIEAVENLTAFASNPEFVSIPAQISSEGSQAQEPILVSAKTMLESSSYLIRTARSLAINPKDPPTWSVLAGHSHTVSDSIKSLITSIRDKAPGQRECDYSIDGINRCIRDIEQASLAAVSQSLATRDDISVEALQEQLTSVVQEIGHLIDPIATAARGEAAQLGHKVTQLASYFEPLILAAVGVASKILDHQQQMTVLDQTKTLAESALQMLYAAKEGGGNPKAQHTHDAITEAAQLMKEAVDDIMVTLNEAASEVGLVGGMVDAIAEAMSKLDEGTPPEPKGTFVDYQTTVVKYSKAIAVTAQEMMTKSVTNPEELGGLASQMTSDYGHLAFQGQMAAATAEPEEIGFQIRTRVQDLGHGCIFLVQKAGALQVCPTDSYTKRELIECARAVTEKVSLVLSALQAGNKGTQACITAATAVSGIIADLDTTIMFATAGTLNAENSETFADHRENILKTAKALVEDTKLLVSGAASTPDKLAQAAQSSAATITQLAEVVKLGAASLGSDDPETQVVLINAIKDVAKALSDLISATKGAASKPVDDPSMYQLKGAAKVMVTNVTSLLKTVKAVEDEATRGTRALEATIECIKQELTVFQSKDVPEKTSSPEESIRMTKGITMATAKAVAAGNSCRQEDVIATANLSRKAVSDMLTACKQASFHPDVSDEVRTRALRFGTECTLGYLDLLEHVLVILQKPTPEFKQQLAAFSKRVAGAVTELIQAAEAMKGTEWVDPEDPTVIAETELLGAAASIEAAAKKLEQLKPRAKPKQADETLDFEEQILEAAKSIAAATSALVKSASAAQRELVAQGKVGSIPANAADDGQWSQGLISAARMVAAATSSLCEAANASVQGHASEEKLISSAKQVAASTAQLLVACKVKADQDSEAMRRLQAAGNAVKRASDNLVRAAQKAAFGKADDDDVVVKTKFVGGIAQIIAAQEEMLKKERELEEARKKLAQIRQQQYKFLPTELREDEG

Binder | phage ELISA signal ratio
WTASQYWVYEDGFIPG | 23.7
NQDRVWVGNSAFKSPD | 22
VENVYYGPYQWEGSFQ | 15.4
DMVWTNSFLHSHSQLV | 19.5

Target: T4, TDRKH 290-430 TUDOR+SNase (domain begin …
Assay: as above
Method in brief: as §1

Binder | phage ELISA signal ratio
REMLDYYQGVWVPPVS | 4.26
HEQNRMDVRNDGRTGF | 8

Target: T5, STAM 1-143 VHS (domain begin residue: …
Assay: as above
Method in brief: as §1

Binder | phage ELISA signal ratio
NPHSHQQFMQAVENHI | 22.2
QERNHHDPHALWESLF | 20.8

Target: T6, TERF1 58-268 TRF (domain begin residue: …
Assay: as above
Method in brief: as §1

Binder | phage ELISA signal ratio
LGHTTAEMIDYMELQW | 15.3
EHSFLFEDWMWEGKDH | 5.48

Each binder was assayed against SUB1 58-127 PC4 (domain begin residue: 58, domain end residue: 127), P53999 in the same assay as above.
Method in brief: as §1

Binder | phage ELISA signal ratio
DEEEWWWQFQSHQLPE | 8.77

These binders were tested against TLN1 309-401 IRS (domain begin residue: 309, domain end residue: 401), Q9Y490 in the same assay as above.
Method in brief: as §1

Chain of TLN1 309-401 IRS (domain begin residue: 309, domain end residue: 401), Q9Y490 (Q9Y490 whole entry): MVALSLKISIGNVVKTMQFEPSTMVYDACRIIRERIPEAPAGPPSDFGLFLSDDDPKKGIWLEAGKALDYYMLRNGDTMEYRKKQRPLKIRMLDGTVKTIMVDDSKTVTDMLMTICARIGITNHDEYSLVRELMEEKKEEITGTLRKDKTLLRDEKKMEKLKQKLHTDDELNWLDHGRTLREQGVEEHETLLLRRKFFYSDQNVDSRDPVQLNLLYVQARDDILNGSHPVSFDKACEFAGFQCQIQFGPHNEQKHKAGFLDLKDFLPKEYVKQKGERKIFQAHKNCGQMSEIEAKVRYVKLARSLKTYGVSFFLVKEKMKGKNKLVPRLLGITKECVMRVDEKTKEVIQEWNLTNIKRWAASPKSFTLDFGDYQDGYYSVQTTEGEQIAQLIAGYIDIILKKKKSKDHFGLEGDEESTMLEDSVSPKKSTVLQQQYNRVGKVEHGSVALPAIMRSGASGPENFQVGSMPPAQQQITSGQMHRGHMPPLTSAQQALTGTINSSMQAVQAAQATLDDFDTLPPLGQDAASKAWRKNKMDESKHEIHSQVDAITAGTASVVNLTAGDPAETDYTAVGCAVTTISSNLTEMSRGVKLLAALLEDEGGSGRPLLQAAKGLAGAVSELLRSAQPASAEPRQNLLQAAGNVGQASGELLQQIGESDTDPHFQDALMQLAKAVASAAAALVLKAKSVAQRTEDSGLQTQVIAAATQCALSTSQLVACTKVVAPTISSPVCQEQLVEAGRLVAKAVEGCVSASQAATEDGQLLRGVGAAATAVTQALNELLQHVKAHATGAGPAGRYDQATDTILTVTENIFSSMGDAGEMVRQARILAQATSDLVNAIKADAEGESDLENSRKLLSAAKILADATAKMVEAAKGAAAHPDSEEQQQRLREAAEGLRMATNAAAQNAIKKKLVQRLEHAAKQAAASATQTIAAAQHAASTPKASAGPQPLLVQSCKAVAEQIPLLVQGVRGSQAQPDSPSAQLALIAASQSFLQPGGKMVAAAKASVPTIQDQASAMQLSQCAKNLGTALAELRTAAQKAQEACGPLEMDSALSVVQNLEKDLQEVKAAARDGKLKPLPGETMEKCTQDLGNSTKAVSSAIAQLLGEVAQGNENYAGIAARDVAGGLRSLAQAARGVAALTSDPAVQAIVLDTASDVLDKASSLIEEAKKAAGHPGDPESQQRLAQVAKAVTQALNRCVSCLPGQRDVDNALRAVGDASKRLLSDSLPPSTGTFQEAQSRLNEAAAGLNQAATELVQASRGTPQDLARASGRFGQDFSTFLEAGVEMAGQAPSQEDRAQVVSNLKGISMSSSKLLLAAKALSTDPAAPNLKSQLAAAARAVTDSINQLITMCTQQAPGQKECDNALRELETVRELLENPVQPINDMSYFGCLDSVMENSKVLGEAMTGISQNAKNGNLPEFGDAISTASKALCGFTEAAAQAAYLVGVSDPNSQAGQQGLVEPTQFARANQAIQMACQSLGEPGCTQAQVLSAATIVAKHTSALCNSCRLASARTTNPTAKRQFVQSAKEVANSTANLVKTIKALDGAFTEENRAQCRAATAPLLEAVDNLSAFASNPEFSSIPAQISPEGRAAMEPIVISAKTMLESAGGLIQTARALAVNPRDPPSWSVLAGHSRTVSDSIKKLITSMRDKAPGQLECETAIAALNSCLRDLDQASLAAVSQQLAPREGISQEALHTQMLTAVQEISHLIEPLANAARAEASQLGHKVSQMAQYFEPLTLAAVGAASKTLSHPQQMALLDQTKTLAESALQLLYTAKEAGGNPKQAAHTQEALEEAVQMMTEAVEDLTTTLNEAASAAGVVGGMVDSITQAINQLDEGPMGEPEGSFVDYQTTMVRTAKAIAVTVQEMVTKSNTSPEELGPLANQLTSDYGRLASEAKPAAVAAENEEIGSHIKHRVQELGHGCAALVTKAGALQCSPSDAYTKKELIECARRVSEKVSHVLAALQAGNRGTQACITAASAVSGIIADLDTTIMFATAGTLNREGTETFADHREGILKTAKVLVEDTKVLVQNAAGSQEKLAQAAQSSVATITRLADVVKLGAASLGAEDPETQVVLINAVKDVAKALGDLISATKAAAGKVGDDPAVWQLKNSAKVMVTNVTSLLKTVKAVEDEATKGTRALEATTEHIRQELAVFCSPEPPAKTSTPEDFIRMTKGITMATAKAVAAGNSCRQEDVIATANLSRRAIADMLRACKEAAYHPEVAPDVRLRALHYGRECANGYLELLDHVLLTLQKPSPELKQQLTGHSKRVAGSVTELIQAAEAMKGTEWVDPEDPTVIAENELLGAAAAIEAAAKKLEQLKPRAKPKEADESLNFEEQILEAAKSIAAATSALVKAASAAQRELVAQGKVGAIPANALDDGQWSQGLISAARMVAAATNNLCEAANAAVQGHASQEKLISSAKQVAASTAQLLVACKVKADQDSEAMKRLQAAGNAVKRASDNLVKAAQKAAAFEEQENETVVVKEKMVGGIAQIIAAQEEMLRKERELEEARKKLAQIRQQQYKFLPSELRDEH

Binder | phage ELISA signal ratio
PNVGEWQYNLSYIWEM | 15.5
